Reference: PubChem BioAssay (NCATS)
Records with an inconclusive call do not appear. The source made the active and inactive calls. Calls follow the shape of the dose curve; as a rule, active = well fitted curve in the direction sought with a large enough effect; inconclusive = small, poorly fitted or top-dose-only effect, or another doubt; inactive = no such curve, though single readings can be large; an effect the other way counts as inactive or inconclusive.

Columns and labels:
[1] = HPAF-II 18hr Apoptosis Induction qHTS against the NCATS CANVASS Library (AID 1347360)
Method in brief: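 HPAF-II cells at 500/well were exposed for 18 h at 37 C to an 11-point compound series. Caspase-3/7 activity was read by Caspase-Glo luminescence after 15 min at RT.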

[2] = HEK293 12hr Apoptosis Induction qHTS against the NCATS CANVASS Library (AID 1347361)
Method in brief: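 HEK293 cells (500/well) were exposed to an 11-point qHTS concentration series for 12 hours at 37 degrees C. Caspase-3/7 activity was then read by DEVD-substrate luciferase luminescence after 15 min at room temperature.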

[3] = tested on: NAD(P)H diaphorase (Clostridium kluyveri); experiment: Diaphorse counterscreen qHTS: Assay Interference Panel against the NCATS CANVASS Library (AID 1347362)
Method in brief: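 Clostridium kluyveri diaphorase in PBS with 0.01% Tween-20 was preincubated 15 min at room temperature in the dark with compounds (11-point series). Resorufin fluorescence (ex 525/20, em 598/25) was read 5 min after adding resazurin/NADH.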

[4] = biological target: Luciferin 4-monooxygenase (Photinus pyralis) (UniProt P08659); experiment: Firefly luciferase counterscreen qHTS: Assay Interference Panel against the NCATS CANVASS Library (AID 1347363)
Sequence of Luciferin 4-monooxygenase (Photinus pyralis) (P08659 whole entry, looked up): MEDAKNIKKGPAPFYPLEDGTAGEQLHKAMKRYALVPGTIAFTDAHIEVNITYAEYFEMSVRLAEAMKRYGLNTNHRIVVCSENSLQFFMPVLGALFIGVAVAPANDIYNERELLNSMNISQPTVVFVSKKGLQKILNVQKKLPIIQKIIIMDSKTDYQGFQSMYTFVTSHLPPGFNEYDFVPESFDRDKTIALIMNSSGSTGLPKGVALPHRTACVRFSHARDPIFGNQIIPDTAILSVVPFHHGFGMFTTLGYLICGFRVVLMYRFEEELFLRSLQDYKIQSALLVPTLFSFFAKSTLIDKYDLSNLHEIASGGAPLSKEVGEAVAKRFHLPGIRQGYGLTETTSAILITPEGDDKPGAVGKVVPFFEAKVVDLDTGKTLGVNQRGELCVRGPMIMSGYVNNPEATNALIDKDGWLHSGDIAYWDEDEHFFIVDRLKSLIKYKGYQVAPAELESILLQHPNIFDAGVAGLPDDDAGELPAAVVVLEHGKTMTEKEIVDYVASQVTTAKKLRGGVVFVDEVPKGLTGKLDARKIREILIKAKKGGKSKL
Method in brief: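 Purified P. pyralis luciferase was added to compounds (11-point series) preincubated 15 min at room temperature with substrate containing 0.013 mM D-luciferin and 0.013 mM ATP; luminescence was read after 5 min.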

[5] = KB-3-1 Cancer Cell Toxicity qHTS against the NCATS CANVASS Library (AID 1347366)
Method in brief: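 KB-3-1 cells (500/well) in DMEM with 10% FBS were exposed to compounds for 72 h at 37C. Viability was read by CellTiter-Glo luminescence.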

[6] = qHTS for ATAD5 Agonist screened against the NCATS CANVASS Library (AID 1347367)
Method in brief: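 Luciferase reporter under ATAD5 control, stably integrated in HEK293T cells (2000/well). Compounds (11 points) incubated 16 h at 37C; viability read first by CellTiter-Fluor, then luminescence reporting ATAD5 activation. MMS positive control.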

[7] = G06 Cancer Cell Toxicity qHTS against the NCATS CANVASS Library (AID 1347368)
Method in brief: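 Cells were plated at 500 per well, then compounds were added over an 11-point range. After 72 hr at 37C, CellTiterGlo was added and luminescence measured as ATP content.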

[8] = qHTS for ATAD5 Antagonist screened against the NCATS CANVASS Library (AID 1347370)
Method in brief: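 Compounds (11-point) co-dosed with 10 µM 5-FUrd for 16 h at 37 °C onto HEK293T-ATAD5 luciferase reporter cells. Viability measured by CellTiter-Fluor fluorescence, then ATAD5 reporter signal by luminescence.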

[9] = J3T Cancer Cell Toxicity qHTS against the NCATS CANVASS Library (AID 1347371); conditions: J3T dog glioma viability, ATP luminescence, 72 h; at 91.4 µM (top of the series)
Method in brief: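 Luminescence from CellTiterGlo, reporting cellular ATP, serves as the viability measure after 72 hr compound treatment of J3T canine glioma cells seeded at 500 cells/well.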

[10] = biological target: Nuclear receptor subfamily 1 group I member 3 (Homo sapiens) (UniProt Q14994); experiment: qHTS for Constitutive Androstane Receptor (CAR) Antagonist screened against the NCATS CANVASS Library (AID 1347372)
Sequence of Nuclear receptor subfamily 1 group I member 3 (Homo sapiens) (Q14994 whole entry, looked up): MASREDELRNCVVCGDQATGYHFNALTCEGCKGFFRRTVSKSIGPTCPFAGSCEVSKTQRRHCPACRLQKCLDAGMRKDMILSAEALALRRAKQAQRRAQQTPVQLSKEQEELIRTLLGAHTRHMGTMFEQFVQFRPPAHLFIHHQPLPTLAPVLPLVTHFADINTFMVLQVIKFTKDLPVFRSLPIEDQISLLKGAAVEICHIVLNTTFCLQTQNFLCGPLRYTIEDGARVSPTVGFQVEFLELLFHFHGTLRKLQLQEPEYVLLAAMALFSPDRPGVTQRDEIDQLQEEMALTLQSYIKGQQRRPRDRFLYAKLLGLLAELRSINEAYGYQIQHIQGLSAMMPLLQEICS
Method in brief: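 Cells were seeded and left 4hr to attach, then received compound at 11 concentrations and 50 nM CITCO. Following 24hr incubation, fluorescence viability and luciferase luminescence were read sequentially.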

[11] = biological target: Nuclear receptor subfamily 1 group I member 3 (Homo sapiens) (UniProt Q14994); experiment: qHTS for Constitutive Androstane Receptor (CAR) Agonist screened against the NCATS CANVASS Library (AID 1347373)
Method in brief: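 Cells were plated and allowed to attach for 4hr, then dosed with compound in an 11-point series alongside 1.5uM PK11195. After 24hr at 37C, viability was measured fluorometrically and CAR-driven CYP2B6 reporter luminescence was recorded.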

[12] = 10-beta competent E. coli microbial cell viability qHTS against the NCATS CANVASS Library (AID 1347376)
Method in brief: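 Bacterial suspension diluted to 0.2 OD was dosed with compounds, 11-point series, then held overnight at 37C. BacTiter-Glo reagent was added, and after 20 min at room temperature ATP-dependent luminescence was measured.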

[13] = DH5-alpha competent E. coli microbial cell viability qHTS against the NCATS CANVASS Library (AID 1347377)
Method in brief: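 Bacteria were dispensed at 0.2 OD, then compounds were pin-transferred. Plates were incubated overnight at 37C, after which BacTiter-Glo was added and luminescence measured 20 min later.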

[14] = qHTS for H2AX Agonists against the NCATS CANVASS Library (AID 1347378)
Method in brief: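 CHO-K1 cells (1000/well, overnight at 37C) exposed to compounds at several concentrations for 3 hr at 37C, 0.76% DMSO final. Lysates read by TR-FRET (phospho-H2AX S139 Eu-cryptate antibody / H2AX-d2 antibody) after 24 hr at room temperature; 665/615 nm ratio.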

[15] = qHTS for Inflammasome Signaling Inhibitors: IL-1-beta AlphaLISA screen against the NCATS CANVASS Library (AID 1347379); conditions: THP-1 LPS/ATP, IL-1B AlphaLISA secretion, 16 h; at 114 µM (top of the series)
Method in brief: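 Secreted IL-1B from human THP-1 cells quantified by AlphaLISA 16 hr after compound addition (final up to 57.5 uM). A 1 hr compound pretreatment preceded inflammasome activation with 250 ng/mL LPS plus 1.25 mM ATP (final).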

[16] = qHTS for Antimalaria activity screened against the NCATS CANVASS Library (AID 1347380)
Method in brief: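 Compounds are titrated over 11 concentrations onto Dd2 parasite cultures (0.3% parasitemia, 2.5% hematocrit). Growth over 72 h at 37C in low oxygen is measured as SYBR Green DNA fluorescence after lysis.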

[17] = Inflammasome Signaling qHTS Counterscreen: IL-1-beta AlphaLISA counterscreen against the NCATS CANVASS Library (AID 1347381)
Method in brief: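 Purified IL-1-beta (4 pg/well) + compound, 11-pt conc. series; acceptor beads 6 ug/mL + biotin-Ab 0.6 nM final, 1 h RT; SA-donor 24 ug/ml final, 30 min dark RT; read ex 680/em 615.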

[18] = Cytotoxicity qHTS for assessment of Hepg2 cells membrane integrity screened against the NCATS CANVASS Library (AID 1347387)
Method in brief: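 Cells were seeded at 2000 per well and left overnight to attach. Compounds were pin-transferred to give 0.59 nM - 46 uM in an 11-point series and incubated 5 hr at 37C. CytoTox-ONE reagent was added and, after 10 min at room temperature, fluorescence (ex 560, em 590 nm) was read.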

[19] = qHTS for Activators of p53 Stress Response Pathway screened against the NCATS CANVASS Library (AID 1347388)
Method in brief: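 p53RE-bla HCT-116 cells (4000/well) were plated 5 h at 37C, exposed to compounds for 16 h at 37C over an 11-point concentration series, then loaded with CCF4 for 2 h at room temperature; 460/530 nm emission ratio read.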

[20] = qHTS assay for small molecule disruptors of mitochondrial membrane potential screened against the NCATS CANVASS Library (AID 1347389)
Method in brief: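 Mitochondrial depolarization in HepG2 cells is scored as a falling aggregate-to-monomer fluorescence ratio after 1 hr compound exposure and 30 min staining with Mito-MPS dye at 37C, each compound tested as an 11-point titration.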

Measured: outcome

NCCc1ccc(O)cc1
inactive: all assays above
